We go through 15 compounds from ChEMBL document CHEMBL1961873, “Compounds: GSK PKIS; Assays: Nanosyn kinase panel” (2012).

The term inhibition denotes the relative decrease from the control value, in per cent.

Experiment [1] deals with Tyrosine-protein kinase Fyn (Homo sapiens) (UniProt P06241). The note with it: at 1 µM.
Experiment [2] has as its target Tyrosine-protein kinase HCK (Homo sapiens) (UniProt P08631). As to conditions: at 0.1 µM.
Experiment [3] shares this target. The note with it: at 1 µM.
The target in experiment [4] is Insulin-like growth factor 1 receptor (Homo sapiens) (UniProt P08069). The note with it: at 0.1 µM.
Chain of Insulin-like growth factor 1 receptor (Homo sapiens) (P08069 31-736 limits assumed): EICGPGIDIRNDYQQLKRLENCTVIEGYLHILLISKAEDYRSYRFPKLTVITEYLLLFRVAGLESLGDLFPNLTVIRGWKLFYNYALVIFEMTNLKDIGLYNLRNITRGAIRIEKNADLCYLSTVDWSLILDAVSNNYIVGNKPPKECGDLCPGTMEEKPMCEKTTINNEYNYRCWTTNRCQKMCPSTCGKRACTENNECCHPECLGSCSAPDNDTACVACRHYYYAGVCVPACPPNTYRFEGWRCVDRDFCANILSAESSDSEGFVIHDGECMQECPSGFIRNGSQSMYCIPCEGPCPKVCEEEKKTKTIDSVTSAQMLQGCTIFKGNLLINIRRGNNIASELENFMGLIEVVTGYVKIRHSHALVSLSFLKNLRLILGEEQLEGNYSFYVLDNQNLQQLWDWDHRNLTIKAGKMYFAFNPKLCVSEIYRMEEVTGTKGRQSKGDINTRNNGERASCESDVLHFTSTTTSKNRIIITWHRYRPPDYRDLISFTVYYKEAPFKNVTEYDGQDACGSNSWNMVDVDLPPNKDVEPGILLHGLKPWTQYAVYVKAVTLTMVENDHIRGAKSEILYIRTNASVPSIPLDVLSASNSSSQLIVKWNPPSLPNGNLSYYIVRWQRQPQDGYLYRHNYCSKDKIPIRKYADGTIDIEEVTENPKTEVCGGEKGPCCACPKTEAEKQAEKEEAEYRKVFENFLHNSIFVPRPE
Chain of Insulin-like growth factor 1 receptor (Homo sapiens) (P08069 741-1367 limits assumed): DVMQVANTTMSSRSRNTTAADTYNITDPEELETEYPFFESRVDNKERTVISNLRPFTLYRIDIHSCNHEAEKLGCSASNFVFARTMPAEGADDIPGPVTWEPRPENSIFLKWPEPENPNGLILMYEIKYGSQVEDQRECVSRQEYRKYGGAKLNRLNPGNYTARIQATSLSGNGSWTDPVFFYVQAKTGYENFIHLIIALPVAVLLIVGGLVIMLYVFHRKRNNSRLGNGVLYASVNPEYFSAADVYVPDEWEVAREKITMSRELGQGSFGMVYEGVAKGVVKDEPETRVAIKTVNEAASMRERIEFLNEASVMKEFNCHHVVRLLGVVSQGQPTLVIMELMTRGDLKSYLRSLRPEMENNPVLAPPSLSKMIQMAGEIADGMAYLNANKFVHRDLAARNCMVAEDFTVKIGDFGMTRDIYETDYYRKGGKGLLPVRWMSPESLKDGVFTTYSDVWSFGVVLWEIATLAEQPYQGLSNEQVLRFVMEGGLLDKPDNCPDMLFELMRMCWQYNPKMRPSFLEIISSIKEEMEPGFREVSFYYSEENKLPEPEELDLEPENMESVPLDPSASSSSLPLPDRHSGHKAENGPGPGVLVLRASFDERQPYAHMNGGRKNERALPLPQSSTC
Experiment [5] shares this target. The note with it: at 1 µM.
In experiment [6] the target is Insulin receptor (Homo sapiens) (UniProt P06213). The note with it: at 0.1 µM.
Chain of Insulin receptor (Homo sapiens) (P06213 28-758 limits assumed): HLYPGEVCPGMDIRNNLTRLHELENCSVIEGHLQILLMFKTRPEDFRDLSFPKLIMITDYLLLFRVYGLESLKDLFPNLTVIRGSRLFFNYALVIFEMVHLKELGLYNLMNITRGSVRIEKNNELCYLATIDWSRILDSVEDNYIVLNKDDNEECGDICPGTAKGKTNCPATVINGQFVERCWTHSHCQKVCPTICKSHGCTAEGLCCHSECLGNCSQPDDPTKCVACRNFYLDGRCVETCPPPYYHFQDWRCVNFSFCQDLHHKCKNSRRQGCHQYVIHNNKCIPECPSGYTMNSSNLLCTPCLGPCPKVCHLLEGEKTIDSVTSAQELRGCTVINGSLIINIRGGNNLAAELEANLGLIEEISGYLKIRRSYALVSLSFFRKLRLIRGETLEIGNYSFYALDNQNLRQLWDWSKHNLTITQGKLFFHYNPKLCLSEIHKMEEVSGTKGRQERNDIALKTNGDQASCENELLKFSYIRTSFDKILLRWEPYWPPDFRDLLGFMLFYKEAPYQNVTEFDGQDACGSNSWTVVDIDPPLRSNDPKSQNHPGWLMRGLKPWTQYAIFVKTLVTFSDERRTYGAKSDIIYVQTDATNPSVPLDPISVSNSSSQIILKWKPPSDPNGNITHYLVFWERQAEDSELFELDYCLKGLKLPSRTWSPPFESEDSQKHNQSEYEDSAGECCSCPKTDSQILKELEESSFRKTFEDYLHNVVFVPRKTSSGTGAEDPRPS
Chain of Insulin receptor (Homo sapiens) (P06213 763-1382 limits assumed): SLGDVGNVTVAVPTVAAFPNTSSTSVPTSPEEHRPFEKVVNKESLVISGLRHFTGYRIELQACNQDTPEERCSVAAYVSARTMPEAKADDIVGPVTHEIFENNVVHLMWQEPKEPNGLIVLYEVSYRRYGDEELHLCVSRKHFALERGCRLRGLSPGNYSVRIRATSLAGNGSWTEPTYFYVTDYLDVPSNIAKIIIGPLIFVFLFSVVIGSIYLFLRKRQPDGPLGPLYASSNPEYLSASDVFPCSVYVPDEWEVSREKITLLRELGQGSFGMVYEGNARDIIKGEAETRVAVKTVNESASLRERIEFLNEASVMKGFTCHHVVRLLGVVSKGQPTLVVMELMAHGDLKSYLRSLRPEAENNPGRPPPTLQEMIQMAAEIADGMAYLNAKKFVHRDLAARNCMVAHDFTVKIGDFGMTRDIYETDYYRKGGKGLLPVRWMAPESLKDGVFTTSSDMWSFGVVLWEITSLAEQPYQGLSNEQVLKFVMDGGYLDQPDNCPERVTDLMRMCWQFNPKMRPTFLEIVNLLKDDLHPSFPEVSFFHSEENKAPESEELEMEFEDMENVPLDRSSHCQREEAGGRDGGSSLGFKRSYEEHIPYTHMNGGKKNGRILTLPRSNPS
Experiment [7] shares this target. As to conditions: at 1 µM.
Experiment [8] deals with Insulin receptor-related protein (Homo sapiens) (UniProt P14616). As to conditions: at 0.1 µM.
Chain of Insulin receptor-related protein (Homo sapiens) (P14616 27-742 limits assumed): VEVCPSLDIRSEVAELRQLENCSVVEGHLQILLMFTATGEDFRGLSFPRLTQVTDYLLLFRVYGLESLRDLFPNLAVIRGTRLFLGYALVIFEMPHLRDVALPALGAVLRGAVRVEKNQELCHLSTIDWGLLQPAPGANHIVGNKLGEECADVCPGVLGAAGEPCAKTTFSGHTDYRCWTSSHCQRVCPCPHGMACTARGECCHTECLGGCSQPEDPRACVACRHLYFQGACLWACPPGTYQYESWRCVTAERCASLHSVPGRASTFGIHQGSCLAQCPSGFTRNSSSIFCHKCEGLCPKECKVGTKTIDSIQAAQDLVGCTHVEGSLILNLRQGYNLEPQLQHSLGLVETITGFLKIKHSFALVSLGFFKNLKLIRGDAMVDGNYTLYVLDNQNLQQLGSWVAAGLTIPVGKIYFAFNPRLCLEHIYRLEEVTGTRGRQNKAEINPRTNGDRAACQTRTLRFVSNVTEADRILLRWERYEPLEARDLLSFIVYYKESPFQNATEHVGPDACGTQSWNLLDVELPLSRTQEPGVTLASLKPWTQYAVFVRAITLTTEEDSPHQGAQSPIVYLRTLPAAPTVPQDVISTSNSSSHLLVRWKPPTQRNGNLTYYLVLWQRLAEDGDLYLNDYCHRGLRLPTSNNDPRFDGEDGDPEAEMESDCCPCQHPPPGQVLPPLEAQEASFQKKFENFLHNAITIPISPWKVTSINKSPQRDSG
Chain of Insulin receptor-related protein (Homo sapiens) (P14616 747-1297 limits assumed): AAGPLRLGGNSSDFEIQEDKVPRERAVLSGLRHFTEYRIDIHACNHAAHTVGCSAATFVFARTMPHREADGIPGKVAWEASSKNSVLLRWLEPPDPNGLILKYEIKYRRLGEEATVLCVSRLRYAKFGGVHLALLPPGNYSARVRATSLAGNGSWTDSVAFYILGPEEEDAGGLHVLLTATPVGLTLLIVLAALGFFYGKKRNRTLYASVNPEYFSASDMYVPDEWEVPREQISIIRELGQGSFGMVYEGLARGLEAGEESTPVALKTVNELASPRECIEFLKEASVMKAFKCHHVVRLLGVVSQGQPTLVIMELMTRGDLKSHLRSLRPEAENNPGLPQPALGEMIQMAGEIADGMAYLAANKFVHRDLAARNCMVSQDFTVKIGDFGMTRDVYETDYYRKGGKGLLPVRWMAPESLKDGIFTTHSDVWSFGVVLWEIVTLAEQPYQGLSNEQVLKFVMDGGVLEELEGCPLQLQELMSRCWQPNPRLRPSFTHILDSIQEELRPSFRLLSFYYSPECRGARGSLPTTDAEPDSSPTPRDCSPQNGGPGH
The target is the same in experiment [9]. The note with it: at 1 µM.
Experiment [10] has as its target T1, Tyrosine-protein kinase ITK/TSK (Homo sapiens) (UniProt Q08881).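 Note: mean percent inhibition of ITK from the GSK PKIS screen.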
T1 sequence (whole entry): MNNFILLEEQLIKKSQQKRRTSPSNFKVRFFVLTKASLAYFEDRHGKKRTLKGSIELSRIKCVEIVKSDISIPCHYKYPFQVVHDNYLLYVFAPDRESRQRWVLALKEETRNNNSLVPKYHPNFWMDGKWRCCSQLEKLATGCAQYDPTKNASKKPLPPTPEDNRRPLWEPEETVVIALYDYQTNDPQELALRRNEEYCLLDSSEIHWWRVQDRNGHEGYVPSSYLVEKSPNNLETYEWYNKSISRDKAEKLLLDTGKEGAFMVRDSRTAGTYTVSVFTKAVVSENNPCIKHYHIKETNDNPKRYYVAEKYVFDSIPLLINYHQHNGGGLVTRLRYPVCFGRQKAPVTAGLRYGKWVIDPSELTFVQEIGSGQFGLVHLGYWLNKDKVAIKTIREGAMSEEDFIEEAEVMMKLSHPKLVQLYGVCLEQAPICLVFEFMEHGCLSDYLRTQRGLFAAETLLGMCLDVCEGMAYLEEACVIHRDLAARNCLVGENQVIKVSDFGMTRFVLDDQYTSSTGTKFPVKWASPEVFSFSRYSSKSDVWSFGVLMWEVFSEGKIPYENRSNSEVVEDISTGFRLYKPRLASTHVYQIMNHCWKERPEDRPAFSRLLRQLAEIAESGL
As to conditions: at 0.1 µM.

“And” between values parts separate entries of the source, which are not always exact repeats. Equal entries are not always repeated.

Chain of Tyrosine-protein kinase HCK (Homo sapiens) (P08631 2-526 limits assumed): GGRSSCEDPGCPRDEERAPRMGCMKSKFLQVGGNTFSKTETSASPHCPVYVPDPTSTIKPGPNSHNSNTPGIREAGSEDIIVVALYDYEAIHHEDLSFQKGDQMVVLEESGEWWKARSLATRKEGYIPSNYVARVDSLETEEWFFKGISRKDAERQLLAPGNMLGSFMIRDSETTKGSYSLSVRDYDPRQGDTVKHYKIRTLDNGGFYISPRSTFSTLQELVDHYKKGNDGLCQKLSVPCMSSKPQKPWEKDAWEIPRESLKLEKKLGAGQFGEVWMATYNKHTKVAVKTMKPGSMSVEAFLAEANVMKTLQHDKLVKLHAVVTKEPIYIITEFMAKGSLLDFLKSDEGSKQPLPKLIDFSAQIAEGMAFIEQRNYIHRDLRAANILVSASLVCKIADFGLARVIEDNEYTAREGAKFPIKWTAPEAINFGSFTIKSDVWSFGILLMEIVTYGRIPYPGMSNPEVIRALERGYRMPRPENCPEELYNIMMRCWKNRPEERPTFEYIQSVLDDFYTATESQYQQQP
Chain of Tyrosine-protein kinase Fyn (Homo sapiens) (P06241 2-537 limits assumed): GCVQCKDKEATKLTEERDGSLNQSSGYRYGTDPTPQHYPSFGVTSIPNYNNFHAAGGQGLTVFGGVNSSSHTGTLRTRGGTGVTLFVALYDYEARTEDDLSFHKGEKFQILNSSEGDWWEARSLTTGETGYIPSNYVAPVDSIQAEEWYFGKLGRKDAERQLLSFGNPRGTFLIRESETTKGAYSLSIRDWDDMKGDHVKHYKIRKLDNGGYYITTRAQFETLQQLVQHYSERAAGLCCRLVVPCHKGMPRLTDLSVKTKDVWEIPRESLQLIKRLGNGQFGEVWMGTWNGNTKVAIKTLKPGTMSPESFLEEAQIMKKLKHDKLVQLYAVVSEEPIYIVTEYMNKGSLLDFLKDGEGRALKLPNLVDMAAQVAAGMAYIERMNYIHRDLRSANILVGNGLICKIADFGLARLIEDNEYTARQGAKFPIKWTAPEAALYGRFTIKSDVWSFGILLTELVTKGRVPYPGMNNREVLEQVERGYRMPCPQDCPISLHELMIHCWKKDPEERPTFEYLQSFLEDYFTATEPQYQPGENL

`CS(=O)(=O)CCNCc1ccc(-c2ccc3ncnc(Nc4ccc(OCc5ccccc5)cc4)c3c2)o1`: the inhibition was 14.9% in experiment [1]; 7.13% in [2]; 14.3% in experiment [3]; 1.22% in experiment [4]; 2.03% in experiment [5]; -0.92% in experiment [6]. Also, the inhibition in experiment [7] turned out to be 2.86%; in experiment [8], 1.91%; in [9], 2.07%; in experiment [10], 0.71%.
For the compound `c1ccc(-c2n[nH]cc2-c2ccnc(-c3ccc(OCCn4ccnc4)cc3)c2)nc1`, the inhibition turned out to be 7.07% in experiment [1]; 1.8% in experiment [2]; 9.8% in experiment [3]; 6.59% in [4]; 2.24% in experiment [5]; 2.91% in experiment [6]. The inhibition in experiment [7] was 2.56%; in experiment [8], -0.75%; in experiment [9], -0.28%; in experiment [10], 0.01%.
With `Nc1nonc1-c1nc2cnccc2n1C1CC1`, the inhibition is 1.39% and -1.43% in experiment [1]; 5.06% and 2.65% in [2]; 10.4% and 4.62% in experiment [3]; 2.14% and -5.78% in experiment [4]; 3.37% and -3.55% in experiment [5]; -0.15% and 4.69% in experiment [6]. Also, the inhibition in experiment [7] is 2.19% and 6.69%; in [8] it was 2.59% and 0.39%; in [9], 3.14% and 0.7%; in experiment [10], 1.56% and -2.28%.
`CN(c1ccc(NC(=O)NCCN2CCOCC2)cc1)c1ccnc(Nc2ccc(CS(C)(=O)=O)cc2)n1`: the inhibition was found to be 1.63% in experiment [1]; 1.67% in [2]; 13.6% in experiment [3]; 3.76% in experiment [4]; 4.94% in experiment [5]; 0.64% in experiment [6]. The inhibition amounted to 4% in experiment [7], 2.7% in experiment [8], 2.84% in experiment [9] and 1.76% in [10].
Consider `O=C1Nc2ccccc2/C1=C1\CCc2cc(O)ccc21`, for which the inhibition is 7.65% in [1]; 6.34% in experiment [2]; 14.6% in experiment [3]; 4.61% in [4]; 12.5% in experiment [5]; 7.96% in experiment [6]. The inhibition is 23% in [7], 3.81% in experiment [8], 2.83% in experiment [9] and 3.68% in experiment [10].
For `CS(=O)(=O)CCNCc1ccc(-c2ccc3ncnc(Nc4ccc(OCc5cccc(C(F)(F)F)c5)cc4)c3c2)o1`, the inhibition in experiment [1] is 0.05%; in experiment [2], 9.32%; in experiment [3] it was 11.7%; in [4], 18.2%; in experiment [5], 11.6%; in experiment [6], 11.2%. The inhibition came out at 3.04% in [7], 1.51% in [8], 3.38% in [9] and 1.71% in [10].
`CN1CCC(n2cnc(-c3ccc(F)cc3)c2-c2ccnc(NCCO)n2)CC1`: the inhibition in experiment [1] was found to be 1.8%; in experiment [2], 3.07%; in experiment [3], 9.14%; in [4] it was 3.65%; in experiment [5], 4.78%; in [6] it was 2.63%. Further, the inhibition in experiment [7] stood at 3.28%; in experiment [8] it was 3.34%; in experiment [9], 2.39%; in experiment [10], 1.66%.
Consider `CC(C)c1ccc(-c2cc(-c3c[nH]nc3-c3ccccn3)ccn2)cc1`, for which the inhibition in experiment [1] was 1.91%; in experiment [2], 2.47%; in experiment [3], 4.67%; in experiment [4], 1%; in experiment [5] it was 2.04%; in experiment [6], -0.15%. The inhibition in experiment [7] is 1.37%; in experiment [8] it was -0.94%; in experiment [9], -0.37%; in [10], 0.84%.
Take `OCCCNc1nccc(-c2c(-c3ccc(F)cc3)nn3cc(C(F)(F)F)ccc23)n1`: the inhibition is 4.88% in experiment [1]; 5.52% in experiment [2]; 5.92% in experiment [3]; 1.8% in experiment [4]; 1.03% in experiment [5]; 0.28% in experiment [6]. For the same compound, the inhibition came out at 3.33% in experiment [7], 3.08% in [8], 1.53% in experiment [9] and 1.09% in [10].
As to `CN(C)CCNC(=O)Nc1ccc(N(C)c2ccnc(Nc3ccc(CS(C)(=O)=O)cc3)n2)cc1`, the inhibition was determined as 3.44% in experiment [1]; 6.05% in [2]; 12.3% in experiment [3]; 5.44% in [4]; 8.75% in experiment [5]; 3.47% in [6]. Further, the inhibition in experiment [7] turned out to be 5.6%; in experiment [8], 2.48%; in [9] it was 3.81%; in experiment [10], 1.62%.
Turning to `O=C(O[C@H]1CN[C@H](C#Cc2cc3ncnc(Nc4ccc(OCc5cccc(F)c5)c(Cl)c4)c3s2)C1)N1CCOCC1`, the inhibition in experiment [1] is 6.59%; in [2], 3.37%; in [3], 6.71%; in experiment [4] it was 6.13%; in experiment [5], 14.8%; in experiment [6] it was 7.72%. In addition, the inhibition worked out at 5.91% in [7], 3.84% in experiment [8], 3.3% in [9] and 0.99% in [10].
On to `CC1=C(C(=O)Nc2ccc3[nH]ncc3c2)C(c2ccc(F)cc2)N=C(c2ccc(C(F)(F)F)nc2)N1` (stereo not given), for which the inhibition in [1] turned out to be 3.27%; in experiment [2], 4.24%; in [3], 12.2%; in [4] it was 3.5%; in experiment [5], 3.35%; in experiment [6], 3.82%. Also, the inhibition stood at 1.7% in experiment [7], 1.92% in [8], 1.25% in experiment [9] and 1.64% in [10].
`COc1ccc(-c2nn3ncccc3c2-c2ccnc(Nc3ccc(F)c(F)c3)n2)cc1`: the inhibition was 12.1% in experiment [1]; 3.38% in experiment [2]; 16.5% in experiment [3]; 2.75% in [4]; 3.2% in [5]; 4.32% in [6]. Also, the inhibition in [7] is 2.06%; in experiment [8], 3.12%; in [9], 3.47%; in experiment [10], 0.92%.
Turning to `Cc1nnc(-c2cccc(-c3ccc(C(=O)NCC4CC4)cc3)c2)o1`, the inhibition amounted to 0.54% in experiment [1]; 5.93% in experiment [2]; 8.3% in [3]; 3.76% in experiment [4]; 6.53% in [5]; 9.39% in experiment [6]. Besides, the inhibition in [7] is 5.71%; in [8], 4.48%; in [9], 3.22%; in experiment [10], 0.99%.
Take `CC1(C)CC(n2cnc(-c3ccc(F)cc3)c2-c2ccnc(N)n2)CC(C)(C)N1`: the inhibition in experiment [1] came to 2.65%; in experiment [2], 2.18%; in experiment [3] it was 3.22%; in experiment [4] it was 1.3%; in experiment [5], 3.3%; in [6] it was 4.97%. For the same compound, the inhibition was 4.07% in [7], -0.08% in [8], -1.13% in experiment [9] and 0.29% in experiment [10].
